The text below walks through data of ChEMBL document CHEMBL3988442, “University of Dundee, Small-Polar-MMV Screening Library” (2021).

SMILES strings stand for the structures. Hit rate of the full screen: of about 48,000 compounds, about 13,000 (27%) showed an effect of 50% or more. This is one part of the list.

The subject of the assay is Wolbachia pipientis. The experiment in a line: Anti-Wolbachia Cell-Based Screen. It is filed as functional. Also on record: scale not given: in the data most compounds retested in dose-response had high values. As to conditions: 5 µM.
As to `CCc1nc2n(n1)CC(NCC(=O)Nc1nccs1)CC2` (centres undefined), the “Percent Effect” value is -6.343%.
Then `CCn1nccc1CNc1[nH]cnc2nncc1-2`, with 87.91%.
To `Cc1ccc(C(=O)N(Cc2ccc(F)cc2)C2CC2)c(=O)[nH]1` belongs -2.478%; to `CC(=O)N1CCn2c(-c3cccc(F)c3)cnc2C12CCNCC2.O=C(O)C(F)(F)F`, 7.148%.
Then `CC(C)N1CCC(Cc2cc(-c3cc(F)ccc3C(=O)O)ncn2)C1` (centres undefined), with 139.5%; and `Cc1nc(CN2CC(CCCc3ccccn3)(C(=O)N(C)C)C2)co1`, with 55.58%; and `CC(C)N(C)C(=O)c1ccc(Cl)c(NC(=O)COCC2CC2)c1`, with -4.037%.
Consider `c1cc(-c2n[nH]c(CNc3nnc(C4CC4)o3)n2)ccn1`, for which the “Percent Effect” value is -23.66%.
Then `CN1CCC(n2nc(Cc3cccs3)nc2-c2ccncc2)CC1`, with -23.96%; and `Cc1ccsc1CN1CCC2(CC1)CC(OCc1cccnc1)CO2.O=C(O)C(F)(F)F.O=C(O)C(F)(F)F` (centres undefined), with 12.52%.
On to `CCc1nc(CN(Cc2cccs2)CC2CCCO2)no1` (centres undefined), for which the “Percent Effect” value was 3.529%.
Take `Cc1nc(CN2C[C@@H]3CN(C(=O)NC(C)C)C[C@@H]3C2=O)cs1.O=C(O)C(F)(F)F`: the “Percent Effect” value was determined as 4.242%.
Then `FC(F)(F)C1CN(Cc2cccc(OCc3ccccn3)c2)CCO1` (centres undefined), with 94.94%; and `Cc1cccc(C(=O)N(CCCO)S(=O)(=O)c2cccs2)c1`, with -17.59%; and `Cn1cc(CN2CCc3ccc(=O)n(Cc4ccncc4)c3CC2)cn1.O=C(O)C(F)(F)F.O=C(O)C(F)(F)F`, with 104.6%.
With `O=c1cc(CN(Cc2ccco2)C2CC2)nc2ccc(Br)cn12`, the “Percent Effect” value turned out to be -5.391%.
Then `CCn1cc(NC(=O)CN2CCC(Oc3ccc(F)cc3)CC2)c(C)n1.Cl`, with 113.2%.
Then `CCc1ccc(CN2CCCCC2c2n[nH]cc2-c2cc(C)no2)cc1.Cl` (centres undefined), with 131.5%.
In the case of `CCN1CCN(C(=O)c2[nH]c3ccccc3c2Cl)[C@H]2CS(=O)(=O)C[C@H]21`, the “Percent Effect” value is reported as 2.793%.
Take `COc1cc(C)nc(N2CCN(C(=O)CNC(C)(C)C)CC2)n1`: the “Percent Effect” value was -7.081%.
To `CNC(=O)CCN(C)c1nc(-c2ccncc2)nc2c1CCNC2` belongs 97.6%.
Take `Cl.c1cnc(Nc2cc(CCC3CCCNC3)ccn2)cn1` (centres undefined): the “Percent Effect” value is on record as 75.77%.
As for `Cc1ccccc1N1CCN(C(=O)CC(C)C)CC1`, the “Percent Effect” value was determined as -38.06%.
Turning to `COC(=O)[C@@H]1C[C@@H](NC(=O)CN2C(=O)N(C)Cc3ccccc32)CN1C`, the “Percent Effect” value turned out to be -9.28%.
To `Cc1cc(C)n(C2CCCN(C(=O)CCNc3ncccn3)C2)n1` (centres undefined) belongs 114.6%; to `CCc1ccc(C(=O)NCc2cccc(S(=O)(=O)NC)c2)o1`, 104.9%; to `CN(C)C(=O)c1n[nH]c2c1CCN(Cc1nccs1)C2`, 9.734%.
Then `Cc1n[nH]c(C)c1CCNC(=O)Nc1ccc(S(C)(=O)=O)cc1`, with 3.499%.
Turning to `c1cc(-c2c[nH]c([C@@H]3COCCN3Cc3ncc[nH]3)n2)ccn1`, the “Percent Effect” value is given as -5.75%.
Take `CCC1CN(C(=O)c2[nH]nc(C)c2Br)CCO1` (centres undefined): the “Percent Effect” value is listed as -57.1%.
Then `Cl.O=C(c1cccnc1)N1CCC2(CC1)CNc1c(F)cccc12`, with 106.5%; and `COc1cccc(C(=O)N2CCN(C(=O)CCCc3cn[nH]c3)CC2)c1`, with -9.764%.
On to `Cc1cccc(CN2C(=O)CO[C@@H]3CN(CCO)C[C@H]32)c1.O=C(O)C(F)(F)F`, for which the “Percent Effect” value is 23.75%.
To `CCOC[C@]12COC[C@H]1CN(Cc1ccc(F)c(F)c1)C2.O=C(O)C(F)(F)F` belongs 108.4%; to `O=C(Nc1cnc(Oc2ccccc2)nc1)C1CC1`, 12.01%; to `CN(C(=O)CCc1ccsc1)S(C)(=O)=O`, -3.197%.
Then `CCOC(=O)N1CCN(C(=O)C(C)n2ccnc2C(C)C)CC1` (centres undefined), with -18.05%; and `CC(C)N1CCc2ncn(C(C)C)c2C1C(=O)N1CCN(C)CC1` (centres undefined), with -12.1%.
Then `CN(c1ccc(F)c(F)c1)S(=O)(=O)c1cc(C(=O)O)cs1`, with 2.683%; and `Cc1cccc2cc(C(=O)N3CCC(F)(F)CC3)n(C)c12`, with 5.497%.
Regarding `O=C(NC(CO)CO)c1coc(COc2cccc(F)c2)n1`, the “Percent Effect” value was 9.537%.
To `CC(=O)Nc1nc(C(=O)N2CCCC(n3cncn3)C2)cs1` (centres undefined) belongs 110.6%; to `O=C(c1cccc(O)c1)N1C[C@@H](CN2CCCCC2)[C@@H](CO)C1`, 36.38%; to `Cc1ccccc1Oc1ncccc1CNC1CCC1`, -4.424%.
To `Cc1n[nH]c(C)c1CN1CCC(c2cc(C(C)C)n[nH]2)CC1` belongs 7.572%.
On to `c1cn(CCn2cnnc2)c(-c2cc3n(n2)CCCNC3)n1`, for which the “Percent Effect” value is -4.741%.
In the case of `O=C1CSc2ccccc2N1CC(=O)N1CCCCC1c1nccs1` (centres undefined), the “Percent Effect” value came to 2.391%.
In the case of `c1ccc2c(N3CCSCC3)cnnc2c1`, the “Percent Effect” value turned out to be -7.227%.
To `NS(=O)(=O)Cc1ccc(CNc2cncc(-n3cccn3)n2)cc1` belongs 114%.
